SMILES strings stand for the structures. Compounds without any hit were thinned out: in the full panel of roughly 79,000, 15% have a hit. Values without a mark were called inactive. No stated cut-off is given here; in the data, active means growth inhibition above about 70%; inactive means the rest.

Growth inhibition data for 16 compounds are collected here from PubChem BioAssay (NCI).

This experiment can be described thus: NCI Yeast Anticancer Drug Screen. Data for the rad50 strain (AID 155).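 Further: 0% = growth of vehicle-only cultures of the same strain.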 The settings on record: S. cerevisiae rad50 strain growth inhibition; at 50.0 µM; hits give high values. The method, boiled down: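 DNA repair mutant yeast, compound exposure, growth read-out; inhibition is taken relative to vehicle.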
For the compound `CCCCCNC(=O)c1csc(-c2csc(CCNC(C)=O)n2)n1`, the growth inhibition is -18.9%.

`COc1ccc(-c2oc3cc(OC)c(OC)c(OC)c3c(=O)c2O)cc1O`: the growth inhibition is 62.5%.

Regarding `CC1=C(C(=O)NN)CC/C1=N\N`, the growth inhibition was -25.4%.

`O=[N+]([O-])c1ccc(N/N=C(/c2ccc3ccccc3c2)c2ccccc2F)c([N+](=O)[O-])c1`: the growth inhibition is -9%.

In the case of `Nc1ccn(C2CC(F)C(CO)O2)c(=O)n1` (stereo unspecified), the growth inhibition was 19.6%.

For the compound `Cc1cn(-c2c(C)c(C)c(-n3c(C)ccc3C)c(C)c2C)cc1C`, the growth inhibition was -3.1%.

Turning to `CC(O)CSCC(C)O` (stereo unspecified), the growth inhibition is 10.1%.

Turning to `CCOC(=O)C(=CNC(=S)Nc1ccc(Cl)c(Cl)c1)C(=O)OCC`, the growth inhibition was 53.5%.

Take `COc1ccccc1N(CN1C(=O)CCC1C(=O)O)C(C)=O` (stereo unspecified): the growth inhibition was 9.2%.

With `CC1=CC(C)(C)Nc2ccccc21`, the growth inhibition is -0.25%.

As to `Cc1ccc(N=NC2=C3Sc4ccccc4N=C2N(c2ccc(Br)cc2)C(=S)N3c2ccc(Cl)cc2)cc1`, the growth inhibition is -8.6%.

`CCN(CC)C(=S)N1CCCCC1`: the growth inhibition was 10.2%.

Turning to `O=C(c1cccc([N+](=O)[O-])c1)N1CCOCC1`, the growth inhibition was -2.65%.

`Cc1ccc(N2C(=O)/C(=C/c3ccc(N(CCC#N)CCC#N)cc3)CC2(O)c2ccccc2)cc1` (stereo unspecified): the growth inhibition was -12.1%.

As to `O=C(c1cc([N+](=O)[O-])cc([N+](=O)[O-])c1)N1CCCC1`, the growth inhibition was -45.8%.

Consider `CCOc1ccc(NC(=O)c2cccc(C(=O)Nc3ccc(OCC)cc3)c2)cc1`, for which the growth inhibition was -13.8%.
